{"source": "PubChem BioAssay AID777", "about": "(Sanford-Burnham Center for Chemical Genomics, 2007)", "note": "Screen size: about 96,000 compounds; about 19,000 (20%) were called active.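 Rule for the calls: active = blocking of liver enzyme CYP2C9 beyond about 50% at 5 µM (limit read from the data); inactive = the rest.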 Not all results are given here."}
{"biological_target": "Cytochrome P450 2C9 (Homo sapiens) (UniProt P11712)", "sequence (P11712 whole entry, looked up)": "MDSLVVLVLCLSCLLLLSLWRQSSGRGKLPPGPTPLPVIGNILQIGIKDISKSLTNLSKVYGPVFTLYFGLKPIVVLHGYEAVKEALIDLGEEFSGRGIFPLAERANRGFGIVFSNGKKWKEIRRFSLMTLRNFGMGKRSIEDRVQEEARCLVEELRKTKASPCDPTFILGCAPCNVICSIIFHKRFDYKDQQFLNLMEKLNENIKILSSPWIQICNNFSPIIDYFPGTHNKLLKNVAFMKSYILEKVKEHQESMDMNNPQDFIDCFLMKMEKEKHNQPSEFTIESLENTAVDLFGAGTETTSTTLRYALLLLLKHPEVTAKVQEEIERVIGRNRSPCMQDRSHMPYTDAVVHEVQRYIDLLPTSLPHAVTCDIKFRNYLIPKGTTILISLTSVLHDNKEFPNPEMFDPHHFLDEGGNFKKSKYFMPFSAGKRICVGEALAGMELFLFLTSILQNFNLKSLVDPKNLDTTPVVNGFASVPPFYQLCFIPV", "assay": "blockers of cytochrome P450 2C9 activity – biochemical, luminescence, ADME assay, primary screen (AID 777)", "details": "CYP2C9 Supersomes, luciferin-H conversion, at 5 µM, stronger effect = higher value"}
{"compound": "CCCC(=O)Nc1nc2ccc(NC(=O)c3cccnc3)cc2s1", "inhibition": "27.5% (inactive)"}
{"compound": "CC(Oc1ccc(Cl)cc1Cl)C(=O)/C=C/N(C)C", "note": "(centres undefined)", "inhibition": "23% (inactive)"}
{"compound": "CC1(C)NC(=O)N(CCOc2cccc(Oc3ccccc3)c2)C1=O", "inhibition": "62.5% (active)"}
{"compound": "CSc1nc(C)cc(SC(C(C)=O)C(=O)Nc2ccccc2)n1", "note": "(centres undefined)", "inhibition": "65.3% (active)"}
{"compound": "Cn1c(=O)c2c(nc(N3CCCCCC3)n2CC(=O)c2ccc(Br)cc2)n(C)c1=O", "inhibition": "15.6% (inactive)"}
{"compound": "CC(=O)c1cccc(S(=O)(=O)N2CCC(n3nnc4cc(F)ccc43)CC2)c1", "inhibition": "-31% (inactive)"}
{"compound": "CCOc1ccc(Nc2nc(Cc3nnc(SCC(=O)NC4CCCC4)n3C)cs2)cc1", "inhibition": "65.6% (active)"}
{"compound": "CC1=C(C(=O)Nc2ccccc2)C(c2ccco2)C(C#N)=C(SCC(N)=O)N1", "note": "(centres undefined)", "inhibition": "5.8% (inactive)"}
{"compound": "CC1=NCCN1S(=O)(=O)c1ccc(Br)c(C)c1", "inhibition": "-80.5% (inactive)"}
{"compound": "CC(C)(C)NS(=O)(=O)CC12CCC(CC1=O)C2(C)C", "note": "(centres undefined)", "inhibition": "24% (inactive)"}
{"compound": "CCCN(Cc1cc2cccc(C)c2[nH]c1=O)S(C)(=O)=O", "inhibition": "36.4% (inactive)"}
{"compound": "COc1cccc(NC(=O)c2nn(C34CC5CC(CC(C5)C3)C4)cc2[N+](=O)[O-])c1", "inhibition": "11.2% (inactive)"}
{"compound": "CCC1CCCCN1C(=O)Nc1cccc(NC(=O)N2CCCCC2CC)c1", "note": "(centres undefined)", "inhibition": "-13.6% (inactive)"}
{"compound": "O=C(Cn1cnc2ccccc2c1=O)NCC1COc2ccccc2O1", "note": "(centres undefined)", "inhibition": "61.2% (active)"}
{"compound": "O=c1ccn(Cc2ccccc2Cl)cc1", "inhibition": "-5.8% (inactive)"}
{"compound": "O=C(CCCN1C(=O)CSc2ncccc21)N1CCN(c2cccc(C(F)(F)F)c2)CC1", "inhibition": "31.1% (inactive)"}
{"compound": "O=C(O)C1CCN(C(=O)OCc2ccccc2)CC1", "inhibition": "5.6% (inactive)"}
{"compound": "CCOc1ccc(N(CC(=O)OC)S(=O)(=O)c2c(C)noc2C)cc1", "inhibition": "24.4% (inactive)"}
{"compound": "C=CCn1c(SCc2nnc(-c3ccccc3)o2)nnc1C(O)c1ccccc1", "note": "(centres undefined)", "inhibition": "59% (active)"}
{"compound": "CCOc1ccc(CNC(=O)C2CCC(=O)N2C2CCCC2)cc1OC", "note": "(centres undefined)", "inhibition": "4.4% (inactive)"}
{"compound": "NNC(=O)C1CCCn2c1nc1sc3c(c1c2=O)CCCC3", "note": "(centres undefined)", "inhibition": "21.6% (inactive)"}
{"compound": "Cc1ccc(-n2nc3c(c2NC(=O)c2ccc4c(c2)OCO4)CSC3)c(C)c1", "inhibition": "1.1% (inactive)"}
{"compound": "O=C(Nc1cc(C(F)(F)F)ccc1Cl)c1cc2nc3c(c(C(F)(F)F)n2n1)CCCC3", "inhibition": "-42.8% (inactive)"}
{"compound": "CCN1CCN(Cc2c(O)ccc3c(=O)c(-c4ccc(OC)c(OC)c4)c(C(F)(F)F)oc23)CC1", "inhibition": "8.1% (inactive)"}
{"compound": "Cc1nn(CC(=O)Nc2nc3ccccc3s2)c(C)c1[N+](=O)[O-]", "inhibition": "89.2% (active)"}
{"compound": "CC1=C(C)CC(C(=O)NNC(=O)c2ccccc2O)C(C(=O)O)C1", "note": "(centres undefined)", "inhibition": "21.8% (inactive)"}
{"compound": "C=CCNC(=S)NNc1ncnc2sc3c(c12)CC(C)(C)OC3", "inhibition": "19.6% (inactive)"}
{"compound": "COc1ccc(-c2[nH]nc3c2C(c2ccncc2)C(C#N)=C(N)O3)cc1", "note": "(centres undefined)", "inhibition": "-13% (inactive)"}
{"compound": "CCNc1nc(N)nc(Oc2ccc(OCC)nn2)n1", "inhibition": "-26.3% (inactive)"}
{"compound": "COCC(C)N=CC1=C(O)CC(C)(C)CC1=O", "note": "(centres undefined)", "inhibition": "-5.7% (inactive)"}
{"compound": "O=C(Nc1c(Cl)cccc1Cl)C1CCC1", "inhibition": "0.8% (inactive)"}
{"compound": "O=C(/C=C/Nc1ccccc1OC(F)(F)F)C(F)(F)F", "inhibition": "5.5% (inactive)"}
{"compound": "O=C(O)c1ccc(COc2c(F)c(F)cc(F)c2F)o1", "inhibition": "-9.4% (inactive)"}
{"compound": "CCNC(=O)CN(c1ccc(C)cc1)S(=O)(=O)c1ccc(SC)cc1", "inhibition": "26.9% (inactive)"}
{"compound": "CCOC1CS(=O)(=O)CC1OCC", "note": "(centres undefined)", "inhibition": "-5.4% (inactive)"}
{"compound": "CCOC(=O)C1CCN(Cc2coc3ccc(Cl)cc3c2=O)CC1", "inhibition": "-49.2% (inactive)"}
{"compound": "CN(C)c1nc(N)nc(CSc2ccccn2)n1", "inhibition": "-8.3% (inactive)"}
{"compound": "CC1CC2=C(CC1/C=N/NC(N)=S)C(C)(C)CCC2", "note": "(centres undefined)", "inhibition": "43.1% (inactive)"}
{"compound": "CC1(C)Cc2c(sc3nc4n(c(=N)c23)CCCCC4)CO1", "inhibition": "3.2% (inactive)"}
{"compound": "O=C(NCCc1ccc2c(c1)OCCO2)c1cc2ccccc2o1", "inhibition": "35.2% (inactive)"}
{"compound": "COc1ccccc1N1CCN(C(=O)Cn2nnc(-c3cccs3)n2)CC1", "inhibition": "47.2% (inactive)"}
{"compound": "CCC(C(=O)NCc1ccc(OC)cc1)n1nc(C)n2c(cc3occc32)c1=O", "note": "(centres undefined)", "inhibition": "82.8% (active)"}
{"compound": "CC1CCCC(C)N1C(=O)CN1CCN(c2nc(-c3ccc(F)cc3)cs2)CC1", "note": "(centres undefined)", "inhibition": "1.8% (inactive)"}
{"compound": "CCOC(=O)CN(C)Cc1c[nH]c2ccccc12", "inhibition": "1.3% (inactive)"}
{"compound": "CCCCN(C)C(=O)c1ccc2c(c1)N(CC)C(=O)c1ccccc1S2(=O)=O", "inhibition": "72.4% (active)"}
{"compound": "CN(CC(=O)NC1CCCCC1)S(=O)(=O)c1cccc2cccnc12", "inhibition": "-46% (inactive)"}
{"compound": "COc1ccc(C(C)=O)cc1CN1C(=O)NC2(CCCCC2C)C1=O", "note": "(centres undefined)", "inhibition": "9.5% (inactive)"}
{"compound": "Cc1nnc(NC(=O)Nc2ccc(Cl)c(Cl)c2)s1", "inhibition": "48.4% (inactive)"}
{"compound": "COc1ccc(C(=O)NCCc2ccc(S(N)(=O)=O)cc2)cc1OC", "inhibition": "-6.7% (inactive)"}
{"compound": "COCc1cc(C)nc(Nc2cc(C)ccc2C)c1C#N", "inhibition": "15.6% (inactive)"}
{"compound": "CCCCOc1ccc(CSC(=N)N)cc1[N+](=O)[O-]", "inhibition": "20% (inactive)"}
{"compound": "Cc1ccn2cc(C(=O)NC3CCN(Cc4ccccc4)CC3)nc2c1", "inhibition": "16.4% (inactive)"}
{"compound": "CO/N=C/c1ccc(N2CCN(C(=O)c3cccc(Cl)c3)CC2)c([N+](=O)[O-])c1", "inhibition": "14.4% (inactive)"}
{"compound": "Cc1ccc(-c2noc(CCC(N)=O)n2)cc1", "inhibition": "6.1% (inactive)"}
{"compound": "O=C(OC1CCCCC1=O)c1cccc(S(=O)(=O)NCc2ccccc2)c1", "note": "(centres undefined)", "inhibition": "43.1% (inactive)"}
{"compound": "N#Cc1c(C(F)(F)F)cc(-c2ccccc2)nc1SCC(=O)N1CCOCC1", "inhibition": "-15.6% (inactive)"}
{"compound": "Cc1cccc(C)c1-n1c(C)cc(/C=C2\\C(=O)NN(c3ccccc3)C2=O)c1C", "inhibition": "41.5% (inactive)"}
{"compound": "COc1ccc(OCC(=O)OCC(=O)Nc2ccc(S(=O)(=O)N3CCCCC3)cc2)cc1", "inhibition": "63.1% (active)"}
{"compound": "COc1ccc(N(C(=O)c2cccnc2)S(=O)(=O)c2ccc3c(c2)n(C)c(=O)n3C)cc1", "inhibition": "86.2% (active)"}
{"compound": "COc1cccc(C(CC(=O)NCCN2CCOCC2)NS(=O)(=O)c2ccc(C)cc2)c1OC", "note": "(centres undefined)", "inhibition": "-7.3% (inactive)"}
{"compound": "COc1cccc(N(CC(=O)N2CCc3ccccc3C2)S(C)(=O)=O)c1", "inhibition": "14.5% (inactive)"}
{"compound": "Cn1c(=O)c2c(ncn2CC(COCc2ccccc2Cl)OCc2ccccc2Cl)n(C)c1=O", "note": "(centres undefined)", "inhibition": "21.3% (inactive)"}
{"compound": "Cc1cccc(Cn2c(N3CCN(c4ccccc4)CC3)nc3c2c(=O)n(C)c(=O)n3C)c1", "inhibition": "66.1% (active)"}
{"compound": "N=c1c2c(-c3ccccc3)c(-c3ccccc3)oc2ncn1Cc1ccco1", "inhibition": "45.2% (inactive)"}
{"compound": "Cc1c(Br)cc(C(=O)N2CCCCCC2)c(C)c1C", "inhibition": "-38.3% (inactive)"}
{"compound": "OC(COc1ccccc1)Cn1cc(Br)cn1", "note": "(centres undefined)", "inhibition": "18.3% (inactive)"}
{"compound": "CCOc1ccccc1C1NC(=O)NC(C)=C1C(=O)OCc1ccco1", "note": "(centres undefined)", "inhibition": "75.3% (active)"}
{"compound": "CCOCC(=O)Nc1cc(OC)c(Cl)cc1OC", "inhibition": "13.3% (inactive)"}
{"compound": "Cn1c(SCc2nc3ccccc3s2)nnc1-c1ccc2c(c1)OCO2", "inhibition": "8.2% (inactive)"}
{"compound": "Cc1ccc(NC(=O)CCN2CCc3ccccc3C2)cc1", "inhibition": "11.4% (inactive)"}
{"compound": "O=C(CCCC(=O)N(CC(=O)NC1CCCC1)Cc1ccccc1Cl)Nc1ccccn1", "inhibition": "77.3% (active)"}
{"compound": "COC(=O)[C@H](CCSC)NC(=O)Nc1ccc(OC)cc1", "inhibition": "7.5% (inactive)"}
{"compound": "CC(=O)Oc1ccc2c(C)c(CC(C)O)c(=O)oc2c1", "note": "(centres undefined)", "inhibition": "-16% (inactive)"}
{"compound": "CCCC(CCC(=O)OC)(C(=O)OCC)c1csc(N)n1", "note": "(centres undefined)", "inhibition": "30.1% (inactive)"}
{"compound": "COc1ccccc1NC(=O)[C@H](COCc1ccccc1)NC(=O)OC(C)(C)C", "inhibition": "51.7% (active)"}
{"compound": "O=C(Nc1ccccc1F)c1cc(S(=O)(=O)N2CCCCC2)cs1", "inhibition": "75.6% (active)"}
{"compound": "O=C(Nc1ccn(Cc2ccccc2F)n1)c1ccc(COc2ccc(Cl)cc2Cl)o1", "inhibition": "92.6% (active)"}
{"compound": "Cc1nc2cc(S(=O)(=O)C(F)(F)F)ccc2s1", "inhibition": "1.9% (inactive)"}
{"compound": "C/C(Cl)=C\\Cn1c(Nc2cccc(C)c2)nc2c1c(=O)n(C)c(=O)n2C", "inhibition": "-7.8% (inactive)"}
{"compound": "CCN1C(=O)/C(=C\\N2CCN(c3cccc(Cl)c3)CC2)SC1=S", "inhibition": "4.9% (inactive)"}
{"compound": "CCCOc1ccccc1C(=O)NCCCC(=O)O", "inhibition": "-8.2% (inactive)"}
{"compound": "COc1ccc(Nc2cc(=O)oc3ccccc23)cc1", "inhibition": "-27.6% (inactive)"}
{"compound": "O=C1CC(c2cccc(F)c2)C2=C(CCCC2=O)N1", "note": "(centres undefined)", "inhibition": "12.1% (inactive)"}
{"compound": "Cc1cccc(-n2c(O)c(C=Nc3ccccc3N)c(=O)[nH]c2=O)c1", "inhibition": "0.2% (inactive)"}
{"compound": "O=C1CC(c2ccccc2)CC(O)=C1C=NCCN1CCOCC1", "note": "(centres undefined)", "inhibition": "-8.2% (inactive)"}
{"compound": "CCOC(=O)C1=C(c2ccccc2)O/C(=C(/C(=O)OC)C(F)(F)F)S1", "inhibition": "20.8% (inactive)"}
{"compound": "CSC1=NCCN1C(=O)c1ccc(S(=O)(=O)N2CCOCC2)cc1", "inhibition": "0.8% (inactive)"}
{"compound": "Cc1ccccc1S(=O)(=O)Cc1ccc(C(=O)NCCN2CCCCC2C)o1", "note": "(centres undefined)", "inhibition": "11.1% (inactive)"}
{"compound": "CCCCOC(=O)NCN1C(=O)C2C3C=CC(C3)C2C1=O", "note": "(centres undefined)", "inhibition": "-5.7% (inactive)"}
{"compound": "N#Cc1c(NC(=O)CCCN2C(=O)c3ccccc3C2=O)oc(-c2ccccc2)c1-c1ccccc1", "inhibition": "50.3% (active)"}
{"compound": "CCn1ncc(C2=NOC(C(=O)N3CCN(c4ccccc4)CC3)C2)c1C", "note": "(centres undefined)", "inhibition": "-12.4% (inactive)"}
{"compound": "CCC(C)NC(=O)N[C@@H](CCSC)C(=O)O", "note": "(some centres undefined)", "inhibition": "8.8% (inactive)"}
{"compound": "Cc1noc(C)c1COC(=O)c1cc2ccccc2cc1O", "inhibition": "91.6% (active)"}
{"compound": "COC(=O)c1ccccc1NC(=O)CSc1ccccn1", "inhibition": "-10.9% (inactive)"}
